Measurements reported in PubChem BioAssay (Tox21).
A number with no mark means an inactive call. Calls come from the whole dose curve.

Target: Muscarinic acetylcholine receptor M1 (Homo sapiens) (UniProt P11229)
Assay: Cholinergic receptor muscarinic 1 (CHRM1) small molecule agonists, cell-based qHTS assay (AID 1963589); note: nearly all actives have a fitted effect of over 35% in size
Conditions: CHRM1-CHO cells, agonist mode, calcium flux fluorescence; series mostly up to 76.8 µM; activation: at the top concentration
Text: National Center for Advancing Translational Sciences [NCATS]
Division of Preclinical Innovation [DPI]
U.S. Environmental Protection Agency [EPA]
National Institutes of Environmental Health Sciences [NIEHS]
National Toxicology Program [NTP]
U.S. Food and Drug Administration [FDA]
The CHRM1 is a muscarinic receptor. This receptor plays a crucial role in learning and memory processes and has long been identified as a promising therapeutic target for the improvement of cognitive decline in Alzheimer's disease (AD). The CHRM1-CHO cell line stably expressing human muscarinic acetylcholine receptor M1 (CHRM1) can be used for screening agonists and antagonists of interactions between CHRM1 and its ligands. The CHRM1-CHO Calcium Flux Assay is a homogeneous fluorescence-based assay for detecting the intracellular calcium level using FDSS kinetic plate reader system.
CHRM1-CHO cells were dispensed at 1000 cells/3uL/well in 1536-well black-clear bottom plates using a Multidrop Dispenser. After the assay plates were incubated at a 37 C/5% CO2 incubator for 18 h, 3 uL of Dye Loading Buffer was transferred to the assay plate by a Flying Reagent Dispenser. The assay plates were incubated at 37 C for 1h. For agonist mode, 23 nL of compounds dissolved in DMSO, positive controls or DMSO only was transferred to the assay plate by a pin tool. […] Each test compound was measured at 15 concentrations in three independent runs.
% is set by controls: 0 for no effect and ±100 for the full control effect.

Chain of Muscarinic acetylcholine receptor M1 (Homo sapiens) (P11229 whole entry, looked up): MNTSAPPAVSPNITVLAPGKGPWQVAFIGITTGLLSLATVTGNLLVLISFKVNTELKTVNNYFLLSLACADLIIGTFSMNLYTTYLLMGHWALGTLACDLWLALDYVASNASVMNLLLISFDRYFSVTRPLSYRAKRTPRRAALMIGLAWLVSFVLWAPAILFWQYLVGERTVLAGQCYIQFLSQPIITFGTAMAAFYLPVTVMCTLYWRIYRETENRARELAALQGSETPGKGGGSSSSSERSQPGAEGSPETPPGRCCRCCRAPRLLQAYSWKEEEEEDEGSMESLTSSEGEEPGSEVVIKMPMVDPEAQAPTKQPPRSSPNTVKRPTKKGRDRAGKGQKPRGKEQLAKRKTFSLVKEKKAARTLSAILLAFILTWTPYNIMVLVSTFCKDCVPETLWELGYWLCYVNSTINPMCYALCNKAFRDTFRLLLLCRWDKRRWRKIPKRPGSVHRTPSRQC

SMILES | activation
CC[C@H]1O[C@]2(CC[C@@H]1C)C[C@@H]1C[C@@H](C/C=C(\C)C[C@@H](C)/C=C/C=C3\CO[C@@H]4[C@H](O)C(C)=C[C@@H](C(=O)O1)[C@]34O)O2 | 2.09%
COc1cc2nc(N(C)CCCNC(=O)C3CCCO3)nc(N)c2cc1OC (stereo not given) | 0.0222% [at 35.3 µM]
Cc1c(Nc2ncccc2C(=O)O)cccc1C(F)(F)F | 0.495% [at 35.3 µM]
O=C1NC(=O)c2cc([N+](=O)[O-])ccc21 | 15.4%
CCCCC(CC)COCCCN (stereo not given) | 1%
CCCOC(=O)CCCCC(=O)OCCC | -1.15%
CC/C=C\CC/C=C/CO | 0.284%
CC(C)=CC=O | -0.103%
CO[C@@]1(NC(=O)Cc2cccs2)C(=O)N2C(C(=O)O)=C(COC(N)=O)CS[C@@H]21 | 0.337% [at 35.3 µM]
CC(=O)c1ccc([N+](=O)[O-])cc1 | -2.58%
Cn1c(N)nc2nc[nH]c2c1=O | 0.28%
N#CCCOCCOCCC#N | -0.378%
CCCCCCCCCCCCCCCCCCCl | 0.0826% [at 6.97 µM]
O=Cc1ccc(Cl)c([N+](=O)[O-])c1 | 1.12%
O=S(=O)(O)c1cc(S(=O)(=O)O)c2ccc3c(S(=O)(=O)O)cc(S(=O)(=O)O)c4ccc1c2c43 | -0.115% [at 15.8 µM]
NC(=O)c1ccccc1 | 0.117%
CC[N+](CC)(CC(=O)Nc1c(C)cccc1C)Cc1ccccc1 (tested in a mixture with another compound) | -0.428% [at 35.3 µM]
Fc1ccccc1[C@@H](F)COC1CCC(Nc2ncnc3[nH]ncc23)CC1 (stereo not given in full) | 6.4%
CCCCCCCC/C=C\CCCCCCCC(=O)OCC | 0.334%
c1cc2ccc3ccc4ccc5cccc6c(c1)c2c3c4c56 | 0.275% [at 2.72 µM]

SMILES | activation
Nc1ccc(/C=C/c2ccc(N)cc2S(=O)(=O)O)c(S(=O)(=O)O)c1 | 0.145% [at 0.29 µM]
CCCCCCCC#N | 0.176%
Cn1c(NCCN(CCO)CCCc2ccc([N+](=O)[O-])cc2)cc(=O)n(C)c1=O | -0.0079% [at 35.3 µM]
CCCCCCCCCc1ccc(OCCOCCO)cc1 | 3.1% [at 35.3 µM]
O=C(Nc1ccc(Oc2ccc(Cl)cc2)c(Cl)c1)c1cc(I)cc(I)c1O | 0.647% [at 35.3 µM]
c1ccc2sc(SN(C3CCCCC3)C3CCCCC3)nc2c1 | 0.743%
CC(=O)SCC(CC(=O)c1ccc(C)cc1)C(=O)O (stereo not given) | 0.347% [at 35.3 µM]
CCCC(=O)OCC | 0.0894%
c1csc(SSc2cccs2)c1 | 0.659%
CC1=C(/C=C/C(C)=C/C=C/C(C)=C\C=O)C(C)(C)CCC1 | -0.0173%
O=C1c2ccccc2C(=O)c2c1ccc(O)c2O | 0.664% [at 35.3 µM]
CCCCCCCCCCO[C@@H]1O[C@H](CO)[C@@H](O)[C@H](O)[C@H]1O | -0.0019%
C=C1C(=C/C=C2\CCC[C@]3(C)[C@@H]([C@H](C)/C=C/[C@@H](O)C4CC4)CC[C@@H]23)C[C@@H](O)C[C@@H]1O | 5.86% [at 35.3 µM]
CC/C=C/CCCCCCCCCCOC(C)=O | -0.633%
CC(C)C(O)(c1ccc(OC(F)(F)F)cc1)c1cncnc1 (stereo not given) | -1.25%
COCCOc1cc2cc(C(=O)NC3CCN(C(C)C)CC3)n(CC(=O)Nc3ccc(Cl)cn3)c2cn1 | -1.05%
CC(C(=O)O)c1ccc(C(=O)c2cccs2)cc1 (stereo not given) | 2.64% [at 35.3 µM]
CN1CCN(CCCN2c3ccccc3Sc3ccc(S(=O)(=O)N(C)C)cc32)CC1 | -0.61% [at 35.3 µM]
CC(NCCC(c1ccccc1)c1ccccc1)c1ccccc1 (stereo not given) | 0.0497% [at 35.3 µM]
Cc1cc(O)c(C(C)C)cc1Cl | -0.263% [at 35.3 µM]
